For 33 molecules, Potency and redox activity (% of DA3003) results are on record in PubChem BioAssay (NCATS).

Each structure is given as a SMILES string. Results filed as inconclusive are left out. Where a call stands in place of a potency, no number is given. A number with no mark means an inactive call. The source made the active and inactive calls. Calls come from the whole dose curve; as a rule, active = well fitted activation curve with a large enough effect; inconclusive = small, poorly fitted or top-dose-only effect; inactive = flat fitted curve, though single readings scatter.

This experiment is described as follows: Primary redox qHTS assay for identification of artifact compounds. (AID 1845223). The conditions noted are these: Amplex Red/HRP redox cycling with DTT, fluorescence; series mostly up to 53.8 µM. In short, it runs like this:
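Amplex Red (25 uM) and HRP (250 mU/mL) in HBSS, with compounds for 15 min, then 250 uM DTT for 30 min, room temperature, dark. Fluorescence 525/598 nm read; normalized to DMSO and 10 uM DA3003; Hill fit.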
In general terms: In qHTS, concentration-response curves come from the screen itself.
With `C=CC(C)(O)CC/C=C(/C)COC(=O)C(C)C1CCC(C)(C=C)O1` (stereo not drawn), the Potency entry was “inactive”.
Regarding `COc1ccccc1C(=O)Nc1cccc(NC(=O)c2cccc(C)c2)c1`, the Potency result was “inactive”.
Regarding `C[C@H]1CC[C@@]2(OC1)O[C@H]1CC3[C@@H]4CC[C@@H]5C[C@@H](O[C@@H]6O[C@H](CO)[C@@H](O[C@@H]7O[C@H](CO[C@@H]8OC[C@@H](O)[C@H](O)[C@H]8O)[C@@H](O[C@@H]8O[C@H](CO)[C@H](O)[C@H](O)[C@H]8O)[C@H](O)[C@H]7O)[C@H](O)[C@H]6O)CC[C@]5(C)C4CC[C@]3(C)[C@H]1[C@@H]2C` (stereo partly drawn), the redox activity (% of DA3003) is 17.1% [at 11.5 µM].
On to `C=C(C)C1=C[C@@]2(C)C(=CC1=O)CC[C@@H](O)[C@@H]2C`, for which the Potency result is “inactive”.
The same measure, in the same setting: the entry for `O=C(Nc1ccccc1)c1ccc(Nc2nnc(-c3ccc(O)cc3)c3ccccc23)cc1` is “inactive”.
As for `Cc1nc(NC(=O)N2CCCC2C(N)=O)sc1-c1ccnc(C(C)(C)C(F)(F)F)c1` (stereo not drawn), the Potency result is “inactive”.
The same measure, in the same setting: the entry for `Cc1cc(C)c2c(c1)C(N(Cc1cc(C(F)(F)F)cc(C(F)(F)F)c1)c1nnn(C)n1)CCCN2CC1CCC(C(=O)O)CC1` (stereo not drawn) is “inactive”.
Same read-out and setting: the entry for `C=C(C(=O)O[C@H]1C/C(C)=C/CC/C(CO)=C/[C@H]2OC(=O)C(=C)[C@H]12)C(O)CO` (stereo partly drawn) is “inactive”; for `CCc1ccccc1OC[C@@H](O)CN[C@H]1CCCc2ccccc21` it is “inactive”.
Take `O=C(Nc1cc(C(F)(F)F)ccc1N1CCCCC1)c1ccncc1`: the Potency result is “inactive”.
`CNC1CN(c2ccc3c(=O)c(C(=O)O)cn(-c4nccs4)c3n2)CC1OC` (stereo not drawn): the redox activity (% of DA3003) was -6.95% [at 11.5 µM].
In the case of `COc1c(C(O)CC(C)C)ccc2c1C(=O)OCc1cc(C)cc(O)c1O2` (stereo not drawn), the Potency entry was “inactive”.
As to `CC[C@H]1CN(c2nc(N)c(C(N)=O)nc2Cl)CCN1C1CCN(Cc2ccc(Cl)cc2)CC1`, the Potency entry was “inactive”.
Same read-out and setting: the entry for `Cc1ccccc1C(C(=O)NC1CCCCC1)N(C(=O)Cn1cnc2ccccc21)c1cccc(F)c1` (stereo not drawn) is “inactive”; for `COc1ccc(CCCN2CCC(COC(c3ccccc3)c3ccccc3)CC2)cc1` it is “inactive”; for `C=C1CCC[C@]2(C)CC/C(=C(/CO)C(=O)OC)C[C@@H]12` it is “inactive”.
With `Cc1cnn(-c2ccccc2)c1NC(=O)COCc1ccccc1`, the Potency result was “inactive”.
In the case of `C/C=C(/C)C(=O)OC1CC(C)(C)CC2C3=CCC4C5(C)CCC(O[C@@H]6O[C@H](C(=O)O)[C@@H](O)[C@H](O)[C@H]6O[C@@H]6O[C@H](CO)[C@H](O)[C@H](O[C@@H]7OC[C@H](O)[C@H](O)[C@H]7O[C@@H]7O[C@H](CO)[C@@H](O)[C@H](O)[C@H]7O)[C@H]6O)C(C)(C)C5CCC4(C)C3(C)C(O)C(O)C12CO` (stereo partly drawn), the redox activity (% of DA3003) is 15.7% [at 11.5 µM].
In the case of `Fc1ccc2c(CCNCc3cccc(OCC(F)(F)C(F)F)c3)c[nH]c2c1`, the Potency result was “inactive”.
Same read-out and setting: the entry for `Cc1ccc(C)c(NS(=O)(=O)c2cc(C(=O)Nc3ccccc3-c3ccccc3)ccc2C)c1` is “inactive”.
Same read-out and setting: the entry for `C=C1CC2[C@@]3(C)C=CC(=O)C(C)(C)C3=C(O)C(=O)[C@@]2(C)C2(C(=O)OC)C(=O)C(C)OC(=O)[C@@]12C` (stereo partly drawn) is “inactive”; for `COc1ccc(N(C(=O)Nc2c(C)cccc2C)c2cc(Nc3ccc(N4CCN(C)CC4)cc3)ncn2)c(OC)c1` it is “inactive”.
On the same count and under the same terms, the entry for `COC(=O)C[C@H]1C(C)(C)[C@H](OC(=O)c2ccccc2)C2CC3=C4CC(=O)O[C@@H](c5ccoc5)[C@]4(C)CCC3[C@@]1(C)C2=O` (stereo partly drawn) is “inactive”; for `C=CC(C)(O)CC[C@@H]1[C@@]2(C)CCCC(C)(C)C2CC[C@@]1(C)O` (stereo partly drawn) it is “inactive”.
With `CC(C)c1noc(C2CCN(c3ncnc(Nc4ccc(S(C)(=O)=O)cc4F)c3[N+](=O)[O-])CC2)n1`, the Potency entry was “inactive”.
The same measure, in the same setting: the entry for `Cc1ccc(S(=O)(=O)NCc2ccc(C(=O)NCCN(Cc3ccccc3)C(C)C)cc2)cc1` is “inactive”; for `CC(C)/C=C1\NC(=O)C(C(C)C)n2c1nc1ccccc1c2=O` (stereo not drawn) it is “inactive”; for `Fc1ccc(-c2nc(-c3c(F)cccc3F)[nH]c2-c2ccncc2)cc1` it is “inactive”.
In the case of `O=C(c1ccccn1)N(Cc1cccs1)C1(C(=O)NC2CCCCC2)CCCCC1`, the Potency entry was “inactive”.
Consider `O=C(Nc1ccc2[nH]c(=O)oc2c1)C(=O)N1CCC(Cc2ccc(F)cc2)CC1`, for which the Potency result was “inactive”.
Consider `CCC/C=C/c1cc2c(C=O)c(O)c(CC=C(C)C)cc2o1`, for which the Potency entry was “inactive”.
On the same count and under the same terms, the entry for `COc1ccccc1N1CCN(CC(C(=O)NC(C)(C)C)c2ccccc2)CC1` (stereo not drawn) is “inactive”.
Still for that read-out and setting: the entry for `O=C(Nc1ccc(N2C(=O)[C@@H]3[C@H](C2=O)[C@@H]2C=C[C@H]3C2)c(Cl)c1)c1ccccn1` is “inactive”.
